Measurements from paper PMC12864922, “TDP-43 directly inhibits mRNA accumulation in neurites through modulation of mRNA stability”.
Over roughly 9,900 sequences, “r (bound/input frequency ratio)” has its median near 0.7; the highest 2% begin near 6.5. The list comes from a sample in which the highest values are over-represented; it also holds similar and randomly drawn sequences.

B1: ENSMUSG00000061578.897|Ksr2|214:218 (ssRNA)
RNA: GGGAGUUCUACAGUCCGACGAUCGCUUCGAUAUCCGCAUGCUAUCCUGGGACACUACCCAAACCCUAGCACUCUCCCAGUGACUCUCCUAUGAGUACAUAUGCCAUCCUGCUUCCUUUGUGGCAAAACCCUGGGUCACCCAGAGACAGAUUUCCCAGAAUCCCUGGGCCACUUCUCAAUUCUACCCAUGACAGACAUGUCCCAUCCAUGAGCCCAGAUAGUCAAAGACUUCAGCACAAGGGUGUUUAGAGUAGGCACACACGAAGUAUCAAUAAGGUUAUUGAGAUGAGGAUUUAGAAAGAUCCUCUUGCGGUCGCACUAGUGUGGAAUUCUCGGGUGUCAAGG
B2: ENSMUSG00000090935.723|Synj2bp (ssRNA)
RNA: GGGAGUUCUACAGUCCGACGAUCGCUUCGAUAUCCGCAUGCUAAACAUUGUUUUAUUCCUAGGUGCUCAGGACAGACUGAUCAACCUCCAGUAACAUAUGUGGUUAGUAAGUGCUUCAGCUUGUGUAGCCAUUAAUAACCAAGUCAUAGGAUUGUGAAUCUAAAAUACUCCUGGGUAAAAUUUGUAUUAGAAUGGAAAAAAAAAUGAGGGUCAGAAAGGUGAGCUAACUUCAAGUUAGAUACUCCCCUCUAUUUUGGUCUCAAAUUUGUUUUAGUGUGUCCACAACAUGAAAACAUACAAAAACUCUUGCGGUCGCACUAGUGUGGAAUUCUCGGGUGUCAAGG
B3: ENSMUSG00000058297.523|Spock2 (ssRNA)
RNA: GGGAGUUCUACAGUCCGACGAUCGCUUCGAUAUCCGCAUGCUAUGGGUGGGCACAGGUCUGCCUUGCUCCAGCCCCCUCCCUUGGUUUCUGUUGGUACCCAUUUGGCUUUUAUCUGCUUUCUGCUUCACCACUAAGUGCGUAGGUGGGGUCUUUUGAUAUCGGCUCCCCAAAGCCCAAGCCCACAGCCCUAGGAGAGAACCAGGGGCCCAUCUUUGACACCUGGGCCAUCACGAGCCCUCCCGCCUGCAGUUGUCCUAGGGAAAGACCUGGGGGUGCAAAAGGAGAUUCAAGACAUCCGUACCCUCUUGCGGUCGCACUAGUGUGGAAUUCUCGGGUGUCAAGG
B4: ENSMUSG00000004113.207|Cacna1b|52:56;242:246 (ssRNA)
RNA: GGGAGUUCUACAGUCCGACGAUCGCUUCGAUAUCCGCAUGCUAAGGAAGCAUCGGGUGGAUUGGGUGGGAGCUGCUCAGAGCAGCACGGGGGCUACACACUUAGGGACAUUGACAGUGUCCAUCAGCAUGUCAGAGAAGCAGCUGUAGUGCCCGUGUUUCUCCCUGAGUCAUGGGUUCUGAAGAAGCCAGAGCGGCACAAUGCGUGCUUGCAUGAGGCACUUUCAGCCUUUUUAAAUCUGACUCUCAGGGAUGGGAUGCCUGCCAAGUAGGGUGUAAUCUCUGUACACAUUUUAAAACAACAACUCUUGCGGUCGCACUAGUGUGGAAUUCUCGGGUGUCAAGG
B5: ENSMUSG00000032194.344|Kank2 (ssRNA)
RNA: GGGAGUUCUACAGUCCGACGAUCGCUUCGAUAUCCGCAUGCUAAACACCCACCAGUCUCUCCUCUCCUUCCCGCUAUACUCCAGUUUUCUUUCUACUCUGUGACCACGGUACAUCCAUGAAGACAGUGUUACACGUAAAUGAAGUAUUCUUUUCUUGUAAUCAUAUUUUAGAAAGUAAAAGGACUUAAUAAAGCUACAAAUAAAAACAUUGCCUCGUGUCUGUUUGUUCUCCUUCUUUUUAGGCUAGCCUUGAACUCCUGAUCCUCCUGCCUUCCAUCUCCCAAGUGCUGGGAUGACAGGCACCUCUUGCGGUCGCACUAGUGUGGAAUUCUCGGGUGUCAAGG
B6: ENSMUSG00000004113.341|Cacna1b|1:8;11:16 (ssRNA)
RNA: GGGAGUUCUACAGUCCGACGAUCGCUUCGAUAUCCGCAUGCUACACACACAAGCACACAUCAGCAAGUGGCUAUUGUCAACCAUAGGGCUAUGCAACAAAAGACACAUUACUAGAAACAAAACACAAGACCACCACUUGGUCUAGGGUUUCAGCAUGAUUGUGACCAAACCUUUUAUAGAAUUUCCUUAUACAAAGGCACAAUACCCUGAAACUUUAACAGAGUAUUUUAUUCCAGUAGGGUAAAAUUAAACGGGACUCUUGGACUGCGCAUGUGACUGCACCCACGUUGCAACAGAGAAGGACUCUUGCGGUCGCACUAGUGUGGAAUUCUCGGGUGUCAAGG
B7: ENSMUSG00000061578.75|Ksr2 (ssRNA)
RNA: GGGAGUUCUACAGUCCGACGAUCGCUUCGAUAUCCGCAUGCUAAUGGAACCAGAAACAAUACACCUGCUCCGUUGUCAAGGCUUCUAGGCCAAGGUCAGGGUAGGGAGGUGGGGUGGGUUAAACUUGCAAACAUCUGAUUUUAGAGGUCCCAUUCCAAGAUGGAAGUCACCGGUUGCCGCUGAGCACACAAUUCUGAAGGACAGUAGGCAGUCCUGCAGGUCUUUUUUAGCACAGGGCCUCUCUGGGGACCAGUCCCUGGCCUUCACCCUUCUCCCAUUUUGUAAGAACACUGUUCUAACUCACUCUUGCGGUCGCACUAGUGUGGAAUUCUCGGGUGUCAAGG
B8: ENSMUSG00000034801.114|Sos2 (ssRNA)
RNA: GGGAGUUCUACAGUCCGACGAUCGCUUCGAUAUCCGCAUGCUACCCCAGGUGAUCAGCAGCAUUGCUUCCUCGGCUCCCCAGUGCUGCCCUAGGCCAGUAUAAAGACUCUGUAUUGCACUGUAGACUCUGCUAGCAGACGGCACUGAGAGGAGCCAGCGCUCGAGGGCGUUCUCACGCCUGACUGAUAGAUACCUUUUUAGGGUGAUGAACUUACACAGAUGCAGAAGAUAUGGGGUGGUGGUCCUGGGUUUUAACCCUCUGACCGUCUUCUAGCUUCUAAUUUUGUUUGGUUUUUACAUCUACUCUUGCGGUCGCACUAGUGUGGAAUUCUCGGGUGUCAAGG
B9: ENSMUSG00000061578.1547|Ksr2|98:102 (ssRNA)
RNA: GGGAGUUCUACAGUCCGACGAUCGCUUCGAUAUCCGCAUGCUAUUUAUAAAGUUUUCUACACUUCUCAAAAAAAAAAAUAUUUCUAACCUUGGCUGUUGGACAGUCUGUGAGCCUGUGAGCCGGCAAGCCUGUUGUUUCUACACAUUAGUGCAAUGUUAGUGAGAAUCCAGUGUCUGAGUUAUUAAUGCCAAUAAAGAAUUUGAGAAUUACUGCAUCCGCUGCUGUCACUCCAGGUCAGAACUCUGCUGUUGUCUGUUGGAUGGAAGGAAGCUCCAGAGUGAGGAACAAUGGUUGCUAACUGCCUCUUGCGGUCGCACUAGUGUGGAAUUCUCGGGUGUCAAGG

The binders below were run against TDP-43 (Homo sapiens, UniProt Q13148 1-414) (assay: RNA Bind-n-Seq with designed 260-mer pool; 25 mM Tris-HCl, 150 mM KCl, 3 mM MgCl2, BSA (printed 500 mg/mL), 20 units/mL SUPERase IN; pH not stated; 500 nM RNA pool, 1 h, 4 C; TDP-43 5, 50, 500 nM; high values mean tight binding). Details: protein: recombinant; tags: SBP (GST cleaved off with PreScission; pGEX-GST-SBP).
Method in brief: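 Duplicate measurements used two independent batches of recombinant SBP-tagged TDP-43, which was captured on streptavidin beads at 5, 50 or 500 nM. The beads were incubated with 500 nM of an in vitro-transcribed 260-nt 3′ UTR oligo pool for 1 h at 4 °C in 25 mM Tris-HCl, 150 mM KCl, 3 mM MgCl2, BSA and SUPERase IN. After washing, biotin elution, reverse transcription, PCR amplification and sequencing, binding was expressed as R: each oligo's normalized read abundance in the bound sample over its abundance in input.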

Chain of TDP-43 (Q13148 whole entry): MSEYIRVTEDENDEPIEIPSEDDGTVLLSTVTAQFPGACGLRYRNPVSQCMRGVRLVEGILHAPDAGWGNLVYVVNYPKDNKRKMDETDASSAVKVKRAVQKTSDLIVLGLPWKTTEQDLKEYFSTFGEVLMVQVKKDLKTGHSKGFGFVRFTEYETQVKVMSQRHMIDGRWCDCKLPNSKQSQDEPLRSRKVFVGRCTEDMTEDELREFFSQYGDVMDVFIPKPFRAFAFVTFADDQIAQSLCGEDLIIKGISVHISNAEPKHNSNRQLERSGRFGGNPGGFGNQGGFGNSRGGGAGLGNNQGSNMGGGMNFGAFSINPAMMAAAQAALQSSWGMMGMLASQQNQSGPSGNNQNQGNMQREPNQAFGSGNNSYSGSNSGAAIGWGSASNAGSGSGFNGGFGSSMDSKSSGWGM

Question: How did the binding signal turn out when B1 was run?
Answer: 0.295 R (bound/input frequency ratio)

Question: B2 was tested. Which binding signal did it give?
Answer: 0.199 R (bound/input frequency ratio)

Question: For B3, which binding signal is on record?
Answer: 0.928 R (bound/input frequency ratio)

Question: Which binding signal does the source give for B4 here?
Answer: 0.888 R (bound/input frequency ratio)

Question: B5 was tested. Which binding signal did it give?
Answer: 0.585 R (bound/input frequency ratio)

Question: With B6 as the binder, how does the binding signal read?
Answer: 0.234 R (bound/input frequency ratio)

Question: How did the binding signal turn out when B7 was run?
Answer: 0.151 R (bound/input frequency ratio)

Question: B8 was tested. Which binding signal did it give?
Answer: 0.44 R (bound/input frequency ratio)

Question: Which binding signal does the source give for B9 here?
Answer: 0.38 R (bound/input frequency ratio)
